Experimental findings from PubChem BioAssay (NCI) are described below.

Among the test systems are SK-MEL-2 melanoma; EKVX NSCLC; SN12C renal; UO-31 renal; CAKI-1 renal; A498 renal; CCRF-CEM leukemia; MOLT-4 leukemia; SR leukemia; RPMI-8226 leukemia; SK-OV-3 ovarian; IGROV1 ovarian; OVCAR-3 ovarian; HS 578T breast; NCI/ADR-RES ovarian; ACHN renal; OVCAR-8 ovarian; OVCAR-5 ovarian; OVCAR-4 ovarian.
Common to all, as to experiment: NCI-60 one-dose screen, 48 h (100 = growth as untreated, 0 = no growth, -100 = all killed)
Holding throughout (settings): 10 µM unless noted

The panel holds about 83,000 compounds, 20% with a hit somewhere; the sample as a whole holds those more often.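 Interpretation: 100, growth as untreated; towards 0, rising growth inhibition; 0, no net growth; 0 to -100, cell death. Compounds scoring below 10 were considered active.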 A number with no mark means an inactive call. Activity calls are given as the source filed them.

Consider `OCCN1CCN(CCCN2c3ccccc3Sc3ccc(C(F)(F)F)cc32)CC1`, for which the growth in the experiment with SK-MEL-2 melanoma was 8.96% (active); with EKVX NSCLC, 47.2%; in the experiment on SN12C renal, 43.6%; in the experiment on UO-31 renal, 32.5%; in the experiment with CAKI-1 renal, 25.7%; with A498 renal, 44.5%. The growth with CCRF-CEM leukemia is 29.7%; in the experiment on MOLT-4 leukemia it was -16% (active); in the experiment on SR leukemia it was -42.9% (active); with RPMI-8226 leukemia it was 18.8%; in the experiment with SK-OV-3 ovarian it was 73.8%; in the experiment on IGROV1 ovarian it was 24.5%. Further, the values for the growth with OVCAR-3 ovarian, with HS 578T breast and in the experiment on NCI/ADR-RES ovarian were 53.4%, 24.6% and 46.8%, respectively.

In the case of `COc1ccc(-c2cc(-c3nnc(SCC(=O)Nc4ccc(C(C)=O)cc4)n3-c3ccccc3)c3ccccc3n2)cc1OC`, the growth is 97.9% in the experiment with SK-MEL-2 melanoma; 97.7% in the experiment on EKVX NSCLC; 110% in the experiment on SN12C renal; 85.3% in the experiment on UO-31 renal; 108% in the experiment with ACHN renal; 114% with A498 renal. Besides, the growth in the experiment on CCRF-CEM leukemia is 104%; in the experiment with MOLT-4 leukemia, 107%; with SR leukemia it was 121%; with RPMI-8226 leukemia, 105%; with OVCAR-8 ovarian it was 104%; in the experiment on OVCAR-5 ovarian, 106%. For the same compound, the growth was 106% in the experiment on OVCAR-4 ovarian; 81.6% in the experiment with SK-OV-3 ovarian; 105% with IGROV1 ovarian; 96.8% with OVCAR-3 ovarian; 108% in the experiment with HS 578T breast; 104% in the experiment on NCI/ADR-RES ovarian.

As for `COc1cc(-c2nc3nc4sc(C)c(C)c4c(=O)n3[nH]2)cc(OC)c1OC`, the growth in the experiment on SK-MEL-2 melanoma was 80.1%; in the experiment on EKVX NSCLC, 88%; with SN12C renal, 93.6%; in the experiment with UO-31 renal, 54.7%; in the experiment with ACHN renal it was 83.2%; in the experiment with CAKI-1 renal, 61.8%. Also, the growth in the experiment with A498 renal is 74.5%; in the experiment on CCRF-CEM leukemia, 61%; with MOLT-4 leukemia, 68.3%; with SR leukemia, 30.7%; with RPMI-8226 leukemia, 74.3%; in the experiment with OVCAR-5 ovarian it was 96.4%. In addition, the growth was 93.5% in the experiment on OVCAR-4 ovarian; 92% in the experiment with SK-OV-3 ovarian; 66.6% in the experiment with IGROV1 ovarian; 93.1% in the experiment with OVCAR-3 ovarian; 87.7% in the experiment with HS 578T breast; 70.8% in the experiment with NCI/ADR-RES ovarian.

Take `CN[C@@H]1C(OC2[C@H](O[C@H]3[C@H](O)[C@@H](O)[C@H](N=C(N)N)[C@@H](O)[C@@H]3N=C(N)N)OC(C)[C@]2(O)CO)OC(CO)C(O)C1O` (some centres not stated): the growth with SK-MEL-2 melanoma is 112%; in the experiment with EKVX NSCLC it was 113%; in the experiment on SN12C renal, 108%; with UO-31 renal, 102%; in the experiment on CAKI-1 renal, 107%; in the experiment with A498 renal, 109%. Also, the growth with CCRF-CEM leukemia is 101%; in the experiment on MOLT-4 leukemia, 92.7%; with SR leukemia, 102%; in the experiment on RPMI-8226 leukemia, 103%; in the experiment on OVCAR-8 ovarian, 103%; in the experiment with OVCAR-4 ovarian, 111%. The growth is 112% with SK-OV-3 ovarian; 105% with IGROV1 ovarian; 116% in the experiment on OVCAR-3 ovarian; 112% with HS 578T breast; 105% in the experiment with NCI/ADR-RES ovarian.

Consider `CN(C)c1ncnc2c1ncn2C1CCCCO1` (configuration not stated), for which the growth was 102% in the experiment on SK-MEL-2 melanoma; 102% in the experiment with EKVX NSCLC; 93.8% with SN12C renal; 73.2% with UO-31 renal; 104% in the experiment on ACHN renal; 102% in the experiment on CAKI-1 renal. The growth in the experiment with CCRF-CEM leukemia was 94.9%; in the experiment on MOLT-4 leukemia it was 95.1%; in the experiment on SR leukemia, 87.7%; in the experiment on OVCAR-8 ovarian, 107%; in the experiment on OVCAR-5 ovarian, 104%; in the experiment with OVCAR-4 ovarian, 104%. Further, the growth with SK-OV-3 ovarian was 107%; with IGROV1 ovarian, 112%; with OVCAR-3 ovarian, 113%; in the experiment with NCI/ADR-RES ovarian it was 108%.

On to `COc1cnc2c(c1)C(=O)c1c-2n(CCCNC(C)C)c(=O)c2cc(F)ccc12`, for which the growth in the experiment on SK-MEL-2 melanoma is -5.42% (active); in the experiment with EKVX NSCLC, -20.8% (active); with SN12C renal, -4.41% (active); in the experiment with UO-31 renal it was -89.9% (active); in the experiment on ACHN renal, -69.4% (active); in the experiment on A498 renal, -89% (active). Moreover, the growth in the experiment with CCRF-CEM leukemia is -1.1% (active); in the experiment on MOLT-4 leukemia, -22.9% (active); in the experiment with SR leukemia, -13.4% (active); in the experiment with RPMI-8226 leukemia, -28.1% (active); with OVCAR-8 ovarian, -14.2% (active); in the experiment on OVCAR-5 ovarian, -26.5% (active). Also, the growth with OVCAR-4 ovarian was -0.201% (active); in the experiment on SK-OV-3 ovarian, -33.3% (active); with IGROV1 ovarian, -5.18% (active); in the experiment with OVCAR-3 ovarian, -30.2% (active); with HS 578T breast, 16%; in the experiment on NCI/ADR-RES ovarian, -16.1% (active).

As for `CCOC(=O)N1CCC(N=C2CSc3nnc(-c4cc(C(F)(F)F)cc(C(F)(F)F)c4)n3N2)CC1`, the growth in the experiment on SK-MEL-2 melanoma was -22.5% (active); in the experiment with EKVX NSCLC, 31.2%; in the experiment with SN12C renal, 28.5%; with UO-31 renal, 34.2%; in the experiment with ACHN renal, 30.5%; in the experiment on CAKI-1 renal, 55.2%. For the same compound, the growth in the experiment on A498 renal was 22.4%; in the experiment with CCRF-CEM leukemia it was 6.9% (active); in the experiment on MOLT-4 leukemia, -2.78% (active); with RPMI-8226 leukemia, 29%; in the experiment with OVCAR-8 ovarian, 22.2%; in the experiment on OVCAR-5 ovarian, 25.6%. Besides, the growth in the experiment on OVCAR-4 ovarian was 25.1%; in the experiment with SK-OV-3 ovarian, 41.4%; in the experiment with OVCAR-3 ovarian, 28.5%; in the experiment with HS 578T breast, 21.5%.

As to `O=C(O)CCC(=O)OC[C@@H](NC(=O)C(Cl)Cl)[C@H](O)c1ccc([N+](=O)[O-])cc1`, the growth with SK-MEL-2 melanoma was 105%; with EKVX NSCLC, 106%; in the experiment on SN12C renal, 92.9%; in the experiment with UO-31 renal, 72%; with CAKI-1 renal, 89.6%; with A498 renal, 117%. For the same compound, the growth in the experiment with CCRF-CEM leukemia was 89.7%; in the experiment on MOLT-4 leukemia, 90.7%; with SR leukemia, 95.9%; with RPMI-8226 leukemia, 89.5%; in the experiment on OVCAR-8 ovarian, 94.4%; in the experiment with OVCAR-5 ovarian it was 93.5%. The growth is 102% in the experiment with OVCAR-4 ovarian; 107% with SK-OV-3 ovarian; 97.2% in the experiment on IGROV1 ovarian; 121% in the experiment with OVCAR-3 ovarian; 111% with HS 578T breast; 101% in the experiment on NCI/ADR-RES ovarian.

Consider `CN(C)CCC(=O)Nc1ccc(-n2cc(-c3cccc(NC(=S)Nc4cccc(-c5cn(-c6ccc(NC(=O)CCN(C)C)cc6)nn5)c4)c3)nn2)cc1`, for which the growth with SK-MEL-2 melanoma was 91.6%; with EKVX NSCLC, 101%; with SN12C renal, 91.4%; with UO-31 renal it was 135%; with CAKI-1 renal, 130%; in the experiment with A498 renal, 108%. The growth was 48.4% in the experiment on CCRF-CEM leukemia; 47.2% with MOLT-4 leukemia; 25.9% in the experiment on SR leukemia; 97.3% in the experiment on OVCAR-8 ovarian; 113% in the experiment with OVCAR-5 ovarian; 115% with SK-OV-3 ovarian. For the same compound, the growth is 85.5% in the experiment on IGROV1 ovarian, 94.6% in the experiment with OVCAR-3 ovarian, 137% in the experiment on HS 578T breast and 113% with NCI/ADR-RES ovarian.
